Assay outcomes deposited in PubChem by National Center for Advancing Translational Sciences (NCATS).
Cruzain noTriton: inhibitors of Trypanosoma cruzi cruzain without detergent. P25779. purified cruzain, Z-FR-AMC fluorescence, no detergent. Potency, µM, for inactives: max response, negative = inhibition, most hits filed as inhibitors. 2.3% of 200,000 active. AID 1476;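 also: plate controls were enzyme without inhibitor for no effect and buffer without enzyme for full effect; nearly all actives have a fitted effect of over 40% in size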
Target sequence (P25779 123-467 limits assumed): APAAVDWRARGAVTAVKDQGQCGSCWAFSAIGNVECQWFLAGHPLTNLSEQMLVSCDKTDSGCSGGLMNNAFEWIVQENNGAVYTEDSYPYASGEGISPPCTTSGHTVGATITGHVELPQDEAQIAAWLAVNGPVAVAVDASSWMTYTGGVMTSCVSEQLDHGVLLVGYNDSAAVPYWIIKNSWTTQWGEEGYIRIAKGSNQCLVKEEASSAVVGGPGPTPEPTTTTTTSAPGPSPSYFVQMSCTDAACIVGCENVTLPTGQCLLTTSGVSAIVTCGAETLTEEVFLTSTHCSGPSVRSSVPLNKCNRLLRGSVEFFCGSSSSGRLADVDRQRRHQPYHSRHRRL
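Detergent-free condition (0.00005% Triton X-100) in acetate buffer pH 5.5 with DTT. 1.5 nM enzyme and compound were pre-mixed 15 min, then 2 uM Z-FR-AMC substrate added; reaction progress from fluorescence change between first and third reads (60 s).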
Cruzain inh Det: cruzain (T. cruzi) inhibition with detergent; P25779; purified cruzain, Z-FR-AMC fluorescence, 0.01% Triton; Potency, µM, for inactives: max response, negative = inhibition, hits mostly inhibitors; 0.43% of 200,000 active;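 also: plate controls were neutral wells for no effect and buffer without enzyme for full effect; nearly all actives have a fitted effect of over 40% in size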
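Detergent-containing arm of a paired screen for aggregation-based inhibition: 0.01% Triton X-100 present. Cruzain at 1.5 nM cleaved 2 uM Z-FR-AMC at pH 5.5 with 5 mM DTT; AMC fluorescence gain over 60 s measured activity.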
Starred values were filed as active, the others as inactive; ! = not confirmed by another sample. Sampled rows, rich in hits. Any-hit rate of the full collection: about 2.6%. Calls follow the shape of the dose curve; as a rule, active = well fitted curve in the direction sought with a large enough effect; inconclusive = small, poorly fitted or top-dose-only effect, or another doubt; inactive = no such curve, though single readings can be large; an effect the other way counts as inactive or inconclusive. Potency is read from the fitted curve at half-maximal effect.

For O=C(O)c1ccc(NC(=O)c2cc3ccccc3o2)cc1 the results were Cruzain noTriton -5% and Cruzain inh Det -6%.
For COCCn1c(CNC(=O)c2ccc(C)cc2)nc2cccnc21 the results were Cruzain noTriton -4% and Cruzain inh Det 1%.
Screening COc1ccc(-c2cc3ccccc3c(=O)o2)cc1 returned Cruzain noTriton 23% and Cruzain inh Det 0%.
COc1ccc(/C=C(\C#N)C(N)=O)c(OC)c1 was read as Cruzain noTriton 7% and Cruzain inh Det -6%.
`O=C(c1cccs1)[C@@H]1[C@@H]2C(=O)N(Cc3ccc4c(c3)OCO4)C(=O)[C@@H]2C2c3ccccc3C=CN21` (stereo partly specified) gave Cruzain noTriton 25µM* and Cruzain inh Det -2%.
O=C(CSc1nc(Nc2ccccc2)c2ccccc2n1)c1ccc(Cl)cc1 was read as Cruzain noTriton inconclusive and Cruzain inh Det -3%.
For CC(C)(C)c1c2c(c(C(C)(C)C)c3c1OCN(Cc1ccccc1)C3)OCN(Cc1ccccc1)C2 the results were Cruzain noTriton 4% and Cruzain inh Det 3%.
COc1ccc(C=C(c2ccc(OC)cc2)c2ccc(OC)cc2)cc1 was read as Cruzain noTriton 13µM* and Cruzain inh Det -22%.
For CCc1ccc(-c2nc(NC(=S)NC(=O)c3cccs3)sc2C)cc1 the results were Cruzain noTriton 4µM* and Cruzain inh Det 3%.
For COc1ccccc1NC(=O)c1ccc(NS(=O)(=O)c2ccc(F)c(F)c2F)cc1 the results were Cruzain noTriton -18% and Cruzain inh Det -1%.
CCn1ccc2cc(S(=O)(=O)N3CCCN(C(=O)Nc4ccc(C)c(F)c4)CC3)ccc21 was read as Cruzain noTriton inconclusive and Cruzain inh Det -5%.
O=C(COc1ccccc1)Nc1ccc2c(c1)Cc1cc(NC(=O)COc3ccccc3)ccc1-2 was read as Cruzain noTriton 2.5µM* and Cruzain inh Det 4%.
For COc1ccc(S(=O)(=O)Nc2ccc3oc4c(c3c2)C(=O)CC(C)(C)C4)cc1 the results were Cruzain noTriton 6% and Cruzain inh Det -3%.
For Fc1ccc2c(Cl)c(-c3nnc(-c4cccs4)o3)sc2c1 the results were Cruzain noTriton 10µM* and Cruzain inh Det 4%.
CCOC(=O)c1c(NC(=S)Nc2ccc(C)cc2)sc2c1CCC2 was read as Cruzain noTriton inconclusive and Cruzain inh Det -5%.
C[C@@H](C(=O)Nc1ccc2ccccc2c1)[C@@H]1C[C@@]1(C)[C@@H](NS(=O)(=O)c1ccc(-c2ccccc2)cc1)c1ccccc1 was read as Cruzain noTriton 3.2µM* and Cruzain inh Det 1%.
Cc1cc(NC(=O)CCNS(=O)(=O)c2ccc3c(c2)CCCC(=O)N3)ccc1Br was read as Cruzain noTriton -1% and Cruzain inh Det 0%.
Screening COc1ccc(C2=C(N3CCN(c4cccc(C)c4)C(C)C3)c3ccccc3C2=O)cc1 (stereo unspecified) returned Cruzain noTriton -25% and Cruzain inh Det -25%.
Screening CCC1CCCCN1C(=O)Cn1c(=O)cc(C(F)(F)F)c2c(C)nn(C)c21 (stereo unspecified) returned Cruzain noTriton inconclusive and Cruzain inh Det -7%.
For CCOC(=O)c1ccc(NS(=O)(=O)c2cn(C)c(C)n2)cc1 the results were Cruzain noTriton 12% and Cruzain inh Det 0%.
Screening Cc1n[nH]c(C)c1S(=O)(=O)N(CC(=O)Nc1ccc2c(c1)OCCO2)c1ccc(C(C)C)cc1 returned Cruzain noTriton inconclusive and Cruzain inh Det -7%.
`O=C(Cc1ccccc1)Nc1nc2ccccc2[nH]1` gave Cruzain noTriton 2% and Cruzain inh Det 0%.
Screening COC(=O)[C@@H]1C2CC3c4[nH]c5cc(OC)ccc5c4CCN3CC2C[C@H](OC(=O)c2cc(OC)c(OC)c(OC)c2)C1OC (stereo partly specified) returned Cruzain noTriton 3% and Cruzain inh Det 0%.
For CC1=C(C(=O)Nc2ccccc2)C(c2cc(Br)ccc2F)n2ncc(C(=O)Nc3ccccc3)c2N1 (stereo unspecified) the results were Cruzain noTriton 20µM* and Cruzain inh Det -4%.
Screening COc1ccc(NC(=O)c2c(NCc3ccc(C)o3)sc3c2CCC(C)C3)c(OC)c1 (stereo unspecified) returned Cruzain noTriton -3% and Cruzain inh Det -11%.
`CC1Cc2cc(-c3csc(NC(=O)Cc4ccccc4)n3)ccc2N1S(C)(=O)=O` (stereo unspecified) gave Cruzain noTriton inconclusive and Cruzain inh Det 6%.
CN(C)c1ccc(NC(=O)c2sc(SCC(=O)Nc3nccs3)nc2N)cc1 was read as Cruzain noTriton inconclusive and Cruzain inh Det -7%.
Screening O=C1c2ccccc2C(Nc2cccnc2)N1Cc1ccc2c(c1)OCO2 (stereo unspecified) returned Cruzain noTriton -2% and Cruzain inh Det -1%.
Screening O=S(=O)(Nc1nc2ccccc2nc1Nc1ccc2c(c1)OCO2)c1ccccc1 returned Cruzain noTriton inconclusive and Cruzain inh Det -3%.
For COC(=O)c1ccccc1NC(=O)c1nn(C)c2c1COc1ccccc1-2 the results were Cruzain noTriton 6% and Cruzain inh Det -2%.
`O=C(COC(=O)c1c2c(nc3ccccc13)/C(=C\c1cccs1)CCC2)Nc1ccccc1` gave Cruzain noTriton 10µM* and Cruzain inh Det 0%.
`COc1ccc(N2CCN(S(=O)(=O)c3ccc(Cl)c(C(F)(F)F)c3)CC2)cc1` gave Cruzain noTriton 16µM* and Cruzain inh Det 4%.
`COc1ccc(C(=O)Oc2cccc(/C=N/NC(N)=S)c2)cc1` gave Cruzain noTriton 16µM* and Cruzain inh Det inconclusive.
